The source of these data is PubChem BioAssay (EPA / NIEHS).

Each structure is given as a SMILES string. Records with an inconclusive call do not appear. The source made the active and inactive calls. The calls were made as follows: active = hit-call score of the fitted dose curve at least 0.9, where 1 is the maximum; inconclusive = response in the unintended direction; inactive = score below 0.9.

Assay [1] is described as follows: TOX21_p53_BLA_p2_viability: Viability Assessment in the Tox21 HCT-116 p53 Agonism Beta-lactamase Assay, Phase 2 (AID 2283591).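 Also: compound exposure lasted 16 h at 37 °C; actives lower the ATP signal meaning cytotoxicity.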 The essentials:
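HCT-116 p53-bla cells (4000/well) rested 5 h at 37C, then received compounds in DMSO (217-fold dilution) for 16 h at 37C, 5% CO2. After the CCF4 read, CellTiter-Glo was added; ATP luminescence was read after 30 min at room temperature.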

For assay [2], the target named is Cellular tumor antigen p53 (Homo sapiens) (UniProt P04637). Description: TOX21_p53_BLA_p3_ratio: Tox21 HCT-116 p53 Agonism Beta-lactamase Assay, Ratio, Phase 3 (AID 2283596). The essentials:
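HCT116 p53-bla cells (4000/well) given compound in DMSO (217-fold dilution) after 5 h, incubated 16 h at 37C. CCF4-AM substrate 2 h at room temperature; 460/530 nm emission ratio, gain fitted against DMSO.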

Assay [3] shares this target. The assay is described as follows: TOX21_p53_BLA_p5_ratio: Tox21 HCT-116 p53 Agonism Beta-lactamase Assay, Ratio, Phase 5 (AID 2283599). The essentials:
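HCT-116 cells carrying a p53-inducible beta-lactamase reporter were seeded at 4000 cells/well and dosed after 5 h with compound in DMSO (217-fold dilution). After 16 h at 37C, CCF4-AM substrate was added for 2 h, and the 460/530 nm emission ratio was scored as gain-of-signal versus DMSO.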

Assay [4] has the same target. The assay is described as follows: TOX21_p53_BLA_p4_ratio: Tox21 HCT-116 p53 Agonism Beta-lactamase Assay, Ratio, Phase 4 (AID 2283601). The essentials: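 HCT116 cells carrying an inducible beta-lactamase reporter were plated at 4000 cells/well, rested 5 h, then exposed to compounds in DMSO (217-fold dilution) for 16 h at 37C. CCF4-AM substrate was loaded 2 h at room temperature; 460/530 nm emission ratio scored gain-of-signal versus DMSO.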

Assay [5] in a line: TOX21_p53_BLA_p4_viability: Viability Assessment in the Tox21 HCT-116 p53 Agonism Beta-lactamase Assay, Phase 4 (AID 2283597).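 Also: hits lower the luminescence signal meaning cytotoxicity.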 The method, boiled down:
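Luminescent ATP readout (CellTiter-Glo, 30 min, room temperature) in the same wells as the p53 bla ratio. HCT116 cells were treated for 16 h at 37C with DMSO-dissolved compounds.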

Assay [6] is described as follows: TOX21_p53_BLA_p5_viability: Viability Assessment in the Tox21 HCT-116 p53 Agonism Beta-lactamase Assay, Phase 5 (AID 2283600). The essentials: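 Seeded cells (4000/well) settle 5 h before compound addition. Plates then incubate 16 h at 37C, receive FRET substrate for 2 h, and finally CellTiter-Glo, with luminescence measured after a 30 min room-temperature incubation.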

The target in assay [7] is Estrogen receptor (Homo sapiens) (UniProt P03372). The assay is described as follows: CCTE_Deisenroth_AIME_96WELL_LUC_Active: CCTE's 96-well Estrogen Receptor Transactivation Assay with AIME metabolic competence (ERTA luciferase; metabolism positive), Deisenroth Lab (AID 2284023). The method, boiled down:
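Chemicals pre-incubated 2 h with alginate-immobilized phenobarbital/beta-naphthoflavone-induced male Sprague Dawley rat liver S9, then medium transferred to VM7Luc4E2 cells for 24 h luciferase read-out. 10-point series 0.002 - 200 uM; fitted relative to 17beta-estradiol.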

Assay [8] has the same target. Description: CCTE_Deisenroth_AIME_96WELL_LUC_Inactive: CCTE's 96-well Estrogen Receptor Transactivation Assay without AIME metabolic competence (ERTA luciferase; metabolism negative), Deisenroth Lab (AID 2284025). The method, boiled down:
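VM7Luc4E2 breast cells, luciferase read 24 h after dosing with medium pre-incubated 2 h on alginate-water lids (metabolism negative). 10-point series 0.002–200 uM, single technical replicate, n≥4; fit relative to 17beta-estradiol.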

The nature of assay [9]: CCTE_Deisenroth_AIME_96WELL_CTox_Active: Cytotoxicity Assessment (CTOX) in CCTE's 96-well Estrogen Receptor Transactivation Assay with AIME metabolic competence (metabolism positive), Deisenroth Lab (AID 2284028). The method, boiled down: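 Chemicals (0.002–200 uM) were first incubated 2 h with alginate-immobilized phenobarbital/beta-naphthoflavone-induced male rat liver S9; conditioned medium then went onto VM7Luc4E2 cells for 24 h, with viability read by protease-substrate fluorescence, fitted bidirectionally.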

Assay [10] can be described thus: CCTE_Deisenroth_AIME_96WELL_CTox_Inactive: Cytotoxicity Assessment (CTOX) in CCTE's 96-well Estrogen Receptor Transactivation Assay without AIME metabolic competence (metabolism negative), Deisenroth Lab (AID 2284029). The method, boiled down: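 Chemicals (0.002 - 200 uM, 10 points) incubated 2 h with alginate-water microspheres (no S9), then medium moved onto VM7Luc4E2 cells for 24 h. Viability by protease-substrate cleavage to fluorescent probe; bidirectional fitting.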

Sequence of Cellular tumor antigen p53 (Homo sapiens) (P04637 whole entry, looked up): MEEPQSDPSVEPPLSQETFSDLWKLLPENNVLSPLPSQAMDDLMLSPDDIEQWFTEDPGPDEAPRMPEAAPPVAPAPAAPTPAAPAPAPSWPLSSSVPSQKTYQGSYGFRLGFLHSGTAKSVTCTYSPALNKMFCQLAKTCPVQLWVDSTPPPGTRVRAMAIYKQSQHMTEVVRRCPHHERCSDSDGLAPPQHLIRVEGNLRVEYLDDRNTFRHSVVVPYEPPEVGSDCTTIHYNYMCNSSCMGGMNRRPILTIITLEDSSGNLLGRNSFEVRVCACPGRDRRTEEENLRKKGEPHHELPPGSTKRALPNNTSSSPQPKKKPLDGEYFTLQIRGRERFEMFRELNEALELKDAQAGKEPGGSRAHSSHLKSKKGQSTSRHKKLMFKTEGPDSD
Sequence of Estrogen receptor (Homo sapiens) (P03372 whole entry, looked up): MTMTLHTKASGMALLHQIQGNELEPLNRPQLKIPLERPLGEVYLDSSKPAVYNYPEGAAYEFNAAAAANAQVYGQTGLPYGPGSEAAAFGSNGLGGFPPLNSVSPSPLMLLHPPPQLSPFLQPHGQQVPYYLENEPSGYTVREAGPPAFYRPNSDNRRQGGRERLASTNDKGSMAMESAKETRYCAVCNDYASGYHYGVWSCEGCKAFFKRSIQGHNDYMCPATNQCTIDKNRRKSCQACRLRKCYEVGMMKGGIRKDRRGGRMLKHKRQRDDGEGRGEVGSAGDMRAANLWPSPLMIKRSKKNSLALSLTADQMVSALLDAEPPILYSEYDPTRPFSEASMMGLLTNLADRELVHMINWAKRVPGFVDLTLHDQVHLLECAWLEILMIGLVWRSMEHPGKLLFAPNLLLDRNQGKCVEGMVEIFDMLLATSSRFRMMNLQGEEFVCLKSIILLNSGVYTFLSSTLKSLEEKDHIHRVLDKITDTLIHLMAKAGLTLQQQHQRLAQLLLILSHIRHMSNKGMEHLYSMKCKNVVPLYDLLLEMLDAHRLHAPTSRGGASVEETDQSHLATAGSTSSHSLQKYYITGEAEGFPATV

For `O=CNNC=O`, the call in assay [1], in assay [2], in assay [3] and in assay [4] was inactive.

For `O=C(CN1CCN(Cc2ccc3c(c2)OCO3)CC1)N1c2ccccc2Sc2ccccc21`, the molecule was classed as inactive in assay [1], in assay [5], in assay [3], in [6] and in [4].

Turning to `CCC(Cc1c(I)cc(I)c(O)c1I)C(=O)O` (stereo not given), the outcome in assay [1], in assay [5] and in assay [3] was inactive.

In the case of `CC(=C(CCO)SSCC1CCCO1)N(C=O)Cc1cnc(C)nc1N` (stereo not given), the molecule was classed as inactive in assay [1], in assay [5] and in [3].

In the case of `CC(=O)N=c1sc(S(N)(=O)=O)nn1C`, the outcome in assay [1], in [5], in assay [3], in assay [6] and in assay [4] was inactive.

As for `CC(=O)Nc1ccc(C)c(Cl)c1`, the result in assay [1], in [5], in assay [3] and in assay [6] was inactive.

As to `CC(C)(c1cc(Br)c(OCC(Br)CBr)c(Br)c1)c1cc(Br)c(OCC(Br)CBr)c(Br)c1` (stereo not given), the result in assay [1], in [5] and in [3] was inactive.

Take `CC(O)CN(CCCN(C)C)CCCN(C)C` (stereo not given): the molecule was called inactive in assay [1], in [2], in assay [6] and in assay [4].

As to `Cc1cscn1`, the molecule was called inactive in [1] and in assay [5].

Take `CC(C)=CCC/C(C)=C/CC/C(C)=C/CCC(=O)OC/C=C(\C)CCC=C(C)C`: the molecule was called inactive in assay [1] and in [5].

Take `CC(NN)c1ccccc1` (stereo not given): the call in assay [1], in [2], in assay [6] and in [4] was inactive.

On to `CCn1cc(C(=O)O)c(=O)c2cnc(N3CCNCC3)nc21`, for which the outcome in assay [1], in assay [2] and in assay [4] was inactive.

With `CC(C(=O)O)c1ccc(/C=C2\CCCCC2=O)cc1` (stereo not given), the molecule was called inactive in [1], in [2], in [6] and in assay [4].

Consider `CC[C@H]1OC(=O)[C@H](C)[C@@H](O[C@H]2C[C@@](C)(OC)[C@@H](O)[C@H](C)O2)[C@H](C)[C@@H](O[C@@H]2O[C@H](C)C[C@H](N(C)C)[C@H]2O)[C@](C)(O)C[C@@H](C)[C@@H]2N[C@@H](COCCOC)O[C@@H]([C@H]2C)[C@]1(C)O`, for which the molecule was called inactive in assay [1], in [2], in assay [3] and in assay [4].

Take `O=[N+]([O-])c1ccc2[nH]ncc2c1`: the molecule was classed as inactive in [1], in assay [5], in assay [3], in [6] and in [4].

With `C(=C\c1ccccc1)/c1ccccc1`, the result in assay [1], in assay [2], in [6], in assay [9] and in assay [10] was inactive. Also, the results for the concentration at half-maximal activity (AC50) in assay [7] and in assay [8] were 18 µM (active) and 44.6 µM (active), respectively.

As for `O=C1OC(=O)C2CCCCC12` (stereo not given), the result in [1], in [5] and in assay [3] was inactive.

In the case of `CN1CCCC(n2nc(Cc3ccc(Cl)cc3)c3ccccc3c2=O)CC1` (stereo not given), the call in assay [1] and in assay [5] was inactive.

As to `c1cnc(N2CCN(Cc3ccc4c(c3)OCO4)CC2)nc1`, the molecule was called inactive in assay [1] and in [5].

With `CC(C)CCCO`, the molecule was classed as inactive in assay [1], in assay [2] and in assay [4].

Turning to `COCCOCCOCCOCCO`, the molecule was called inactive in assay [1], in assay [2], in [3] and in assay [4].

For `Cc1ccccc1C(N)=O`, the molecule was called inactive in assay [1], in assay [2], in assay [6] and in assay [4].

With `CCC(C(=O)OCCOCCN(CC)CC)c1ccccc1` (stereo not given), the molecule was called inactive in assay [1], in assay [2] and in [4].

Consider `COc1ccc2c(c1)c(CC(=O)OCC(=O)O)c(C)n2C(=O)c1ccc(Cl)cc1`, for which the molecule was classed as inactive in assay [1] and in assay [5].
